# Screening results as filed in PubChem.
# The list is not random: actives were taken first. Their share in the collection is about 21%.
# CHX counter: affects cycloheximide protein synthesis inhibition readout, counter-screen; AID 2314; cell reporter, cycloheximide protein synthesis inhibition counterscreen; max response, %; hit rate 12% among 300,000; in the data active = max response mostly above about 13%, no sharp cut-off; inactive = mostly below about 14%; also: read at 38.3 µM for the half of the compounds with a filed dose
# Pf growth 96h: P. falciparum growth inhibition at 96 hour, primary screen for plastid delayed-death inhibitors; P. falciparum luciferase reporter growth, 96 h; Potency, µM (series often up to 28.7 µM), usual class: inhibitors; hit rate 6.9% among 320,000; AID 504834; active = well fitted inhibition curve with a large enough effect; inconclusive = small, poorly fitted or top-dose-only effect, or another doubt; inactive = no such curve, though single readings can be large or run the other way
#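 96 h incubation, 37 C, 5% CO2, of luciferase-reporter P. falciparum-infected RBCs (2% hematocrit, 0.05% parasitemia final) with test compounds; endpoint luminescence.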
# Shiga inhibitor: Shiga toxin inhibition; Vero cells, Shiga toxin protein synthesis inhibition reporter; inhibition, % at 38.7 µM; hit rate 9.2% among 290,000; in the data active = inhibition mostly above about 28%, no sharp cut-off; inactive = mostly below about 43%
# Pf growth 48h: P. falciparum growth inhibition at 48 hours (one generation); P. falciparum luciferase growth in erythrocytes, 48 h; Potency, µM (doses to about 28.7 µM), usual class: inhibitors; hit rate 5.9% among 310,000; AID 504832; active = well fitted inhibition curve with a large enough effect; inconclusive = small, poorly fitted or top-dose-only effect, or another doubt; inactive = no such curve, though single readings can be large or run the other way
#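 Here the parasites carry a stable luciferase gene and grow inside erythrocytes in Albumax-based RPMI medium with compound for one erythrocytic cycle. Activity is scored as loss of luminescent signal.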
# NS1 function inh: blocks influenza NS1 protein function; Potency, µM (titrated, usually from 46.1 µM); hit rate 0.4% among 270,000; also: actives are rising curves; nearly all actives have a fitted effect of over 50% in size
#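 Growth recovery, yeast-based: influenza A NS1 expressed in S. cerevisiae causes slow growth, and suppressors are detected by OD600. The parent strain without NS1 is used as positive control.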
# SARS PLP yeast: SARS-CoV PLP inhibition in yeast | hit rate 0.19% among 330,000 | S. cerevisiae expressing SARS-CoV PLpro, growth rescue | Potency, µM (top dose mostly 32.9 µM), actives largely listed as activators | AID 485353; also: nearly all actives have a fitted effect of over 55% in size
# Numbers stand for hits; - = inactive; ? = inconclusive; . = not tested or not shown; ! = not active in a repeat; [ ] = remark or other dose. Unless noted, calls follow the shape of the full dose curve.
SMILES,CHX counter,Pf growth 96h,Shiga inhibitor,Pf growth 48h,NS1 function inh,SARS PLP yeast
Cc1ccc2nc(NC(=O)Cn3nc(C)c([N+](=O)[O-])c3C)sc2c1,-,-,-,-,-,-
COC(=O)c1sccc1NC(=O)c1cc(-c2cccc(C)c2)nc2ccccc12,-,-,-,9.28µM,-,-
CCn1c(SCC(=O)Nc2ccccc2)nc2c1c(=O)n(C)c(=O)n2C,-,12µM,-,-,-,-
CN(C(=O)COC(=O)c1ccc2c(c1)OCO2)C1CCCCC1,.,.,.,.,.,-
Cn1ccc(NC(=O)Nc2ccc(Cl)cc2Cl)n1,51.5,?,21.8,-,-,-
N#CCSc1ccc2nc(-c3ccccc3)cn2n1,-,-,105.2,-,-,-
COc1ccc(C(CC(=O)N2CCOCC2)c2c(O)cc(OC)cc2OC)cc1 (stereo unspecified),-,-,-,-,-,-
CC(C)CN1CCN(Cc2cccc3cccnc23)CC1CCO (stereo unspecified),-,-,-,-,-,-
NC(=O)CC[C@@H]1NC(=O)[C@@H]2CCCN2C(=O)c2cc([N+](=O)[O-])cc(I)c2NCCC[C@@H](C(N)=O)NC1=O,-,-,-,-,-,-
Cc1ccccc1-c1nc2sc(C)c(C)c2c(=O)o1,17,?,.,-,-,-
CC(C)=CC(=O)Nc1nnc(C)s1,16,-,25,-,-,-
O=C(CN(c1ccc(Cl)cc1)S(=O)(=O)c1ccc(Cl)c([N+](=O)[O-])c1)NCCc1ccccc1,-,?,-,?,-,-
COc1ccc(NC(=O)C(=O)N2N=C(C(C)C)CC2(O)C(F)(F)F)cc1 (stereo unspecified),-,?,-,-,-,-
COC(=O)C1=CNC=C(C(=O)OC)C1c1cccc2ccccc12,-,-,-,11.7µM,-,-
COc1ccc(C(=O)Nc2nnc(C(F)(F)F)s2)cc1,27,.,98,-,-,-
O=C1CSC(c2ccccc2F)N1c1ccccc1 (stereo unspecified),-,8.28µM,-,-,-,-
CS(=O)(=O)c1ccc2nc(NC(=O)C3COc4ccccc4O3)sc2c1 (stereo unspecified),24.8,.,-,-,-,-
Cc1cccc(NC(=O)CSc2nnc(CSc3nc(C)cc(C)n3)n2Cc2ccco2)c1,-,14.7µM,-,?,-,-
c1ccc(CN2CCN(CCOCCOc3ccc4c(c3)CCC4)CC2)cc1,-,-,-,-,-,-
COC1CCCN(C(=O)c2cccc(OC3CCN(S(=O)(=O)N(C)C)CC3)c2)C1 (stereo unspecified),-,-,-,-,-,-
O=C(CSc1ncc(-c2ccc(F)cc2)n1Cc1ccco1)Nc1ccc2c(c1)OCO2,39.5,.,110.2,?,-,.
CN(c1nc2ccccc2nc1Cl)S(=O)(=O)c1ccccc1,27.0,-,44.6,-,-,-
CC(C(=O)Nc1cccc([N+](=O)[O-])c1)N1CCN(C/C=C/c2ccccc2)CC1 (stereo unspecified),-,13µM,-,?,-,-
COc1cscc1C(=O)O,-,-,-,-,-,-
O=c1c(Cc2c(F)cccc2Cl)c(O)ccn1CCCN1CCOCC1,-,-[5.75 µM],-,-,.,-
SMILES,CHX counter,Pf growth 96h,Shiga inhibitor,Pf growth 48h,NS1 function inh,SARS PLP yeast
CCOC(=O)N1CCC(=NNC(=O)c2ccccc2F)CC1,49,-,25,-,-,-
CCOc1cc(C(=O)N2CCN(C/C=C/c3ccccc3)CC2)cc(OCC)c1OCC,-,5.2µM,-,.,-,-
CC1(C)Cc2nc3oc4c(SCC(N)=O)ncnc4c3cc2CO1,-,-,-,-,-,-
CC(C)(CNC(=O)c1cccs1)N1CCOCC1,.,?,.,-,.,-
CCc1ccc(/C=N/NC(=O)C(=O)NCCCN2CCOCC2)cc1,-,-,-,-,-,-
CC(C)c1ccccc1NC(=S)NCc1ccncc1,-,-,-,?,-,-
COCCn1c(=O)[nH]c2cc(C(=O)N3CCN(c4cccc(C)c4C)CC3)ccc2c1=O,-,?,-,-,-,-
CC1CC(=O)Nc2ccccc2N1S(=O)(=O)c1ccc(F)cc1F (stereo unspecified),-,?,-,2.3µM,-,-
CC(C)CN(C(=O)CN1CCN(c2ccc([N+](=O)[O-])cc2)CC1)c1c(N)n(CC(C)C)c(=O)[nH]c1=O,-,?,-,-,.,-
CCC(=O)Nc1ccc(S(=O)(=O)N2CCOCC2)cc1,-,-,-,.,-,-
COc1cc(C(=O)Nc2ccc(C)cc2C(NCC(=O)NN)c2ccccc2)cc(OC)c1OC (stereo unspecified),-,4.7µM,-,-[0.00184 µM],?,-
CCOc1ccc(-c2csc(NC(=O)c3ccc(S(=O)(=O)N4CCc5ccccc5C4)cc3)n2)cc1,-,-,-,-,-,-
CC(C)CCNC(=O)c1onc(CSc2ccc(F)cc2)c1C(=O)NCCC(C)C,.,?,.,4.1µM,.,-
C=CCNC(=O)c1c(Cl)nc(C)c([N+](=O)[O-])c1C,-,-,-,-,-,-
O=C(Nc1ccccc1N1CCCCC1)C1CCN(S(=O)(=O)c2cccc(C(F)(F)F)c2)CC1,.,?,.,8.28µM,.,-
CCOC(=O)c1sc(NC(=O)c2ccc(=O)[nH]c2)nc1C,-,-,-,-,-,-
C[C@@H](NC(=O)c1nc[nH]c1C(=O)N[C@@H](CCCCNC(=O)OC(C)(C)C)C(=O)OC(C)(C)C)c1ccccc1,-,?,-,?,-,-
COC(=O)CSc1nnc(-c2sc3ccccc3c2Cl)o1,-,?,-,-,-,-
O=C(COc1ccccc1Cl)Nc1cc(NC(=O)COc2ccccc2Cl)cc(C(=O)O)c1,-,-,-,-,?,-
CCN(CC(=O)NCc1ccc(F)cc1)CC(O)COCc1cccc(OC)c1 (stereo unspecified),-,-,-,-,-,-
COc1ccc(C(=O)NCCSc2ccccc2)cc1OC,32.9,-[5.75 µM],64.1,-,-,-
COc1ccc(OCCCC(=O)NC(C)c2ccccc2)cc1 (stereo unspecified),-,9.3µM,-,.,-,-
COc1ccc(C2/C=C\CN(C(=O)c3ccc(C)cc3)CC(=O)N2Cc2ccc(F)cc2)cc1 (stereo unspecified),82.0!,?,163.3!,?,-,-
CN(C)C(=O)[C@H]1C[C@H]1[C@@H](O)[C@H](CO)NC(=O)[C@H](COCc1ccccc1)NC(=O)OC(C)(C)C,-,?,-,-,-,-
CN(C)CCCNc1ccc(-c2cc(Nc3cccc(Cl)c3)ncn2)cn1,-,0.93µM,-,1.9µM,-,-
CC(=O)OC1CC(c2cc(C(C)(C)C)c(O)c(C(C)(C)C)c2)=NO1 (stereo unspecified),-,-,-,-,-,-
COc1ccc(Cl)cc1NC(=O)CN(C)CC(=O)Nc1ccccc1C(F)(F)F,-,?,-,-,.,-
O=C(Nc1cccc([N+](=O)[O-])c1)Nc1cccs1,32,-,-,?,.,-
O=C(Nc1ccc(Cl)cc1)c1nc[nH]c1C(=O)NCCCCNC(=O)c1[nH]cnc1C(=O)Nc1ccc(Cl)cc1,.,.,.,.,.,-
O=C(N/N=C/c1cccnc1)c1ccc(F)cc1,11,-,-,-,-,-
